50 molecules from PubChem BioAssay AID1634 (National Center for Advancing Translational Sciences (NCATS), 2009) can be followed below.

In all, about 260,000 compounds went through this assay and about 150 (0.058%) were called active. Shown is part of a subset that was picked to be rich in actives. A number with no mark means an inactive call. The call rests on the fitted dose curve; in most records, active means well fitted inhibition curve with a large enough effect; inconclusive means small, poorly fitted or top-dose-only effect; inactive means no such curve, though single readings can be large or run the other way.
Potency means the concentration at half of the fitted maximal effect.

Pyruvate kinase PKM (Homo sapiens), sequence (P14618 whole entry, looked up, canonical isoform): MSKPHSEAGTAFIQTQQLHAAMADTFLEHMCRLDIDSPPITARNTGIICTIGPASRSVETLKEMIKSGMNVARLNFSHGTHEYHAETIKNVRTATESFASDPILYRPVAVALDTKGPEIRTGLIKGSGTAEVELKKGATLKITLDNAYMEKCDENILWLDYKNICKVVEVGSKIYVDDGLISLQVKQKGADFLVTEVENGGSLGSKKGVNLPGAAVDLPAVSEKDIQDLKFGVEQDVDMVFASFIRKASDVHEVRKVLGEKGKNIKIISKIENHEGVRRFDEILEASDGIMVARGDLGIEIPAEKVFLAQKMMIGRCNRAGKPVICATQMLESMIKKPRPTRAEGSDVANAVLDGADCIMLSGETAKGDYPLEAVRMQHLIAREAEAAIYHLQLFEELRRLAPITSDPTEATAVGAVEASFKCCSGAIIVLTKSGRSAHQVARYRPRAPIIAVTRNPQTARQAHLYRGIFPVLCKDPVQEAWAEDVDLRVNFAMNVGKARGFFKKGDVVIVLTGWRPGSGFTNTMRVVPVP

The test has as its target Pyruvate kinase PKM (Homo sapiens) (UniProt P14618). The test is described as follows: qHTS Assay for Inhibitors of Human Muscle isoform 2 Pyruvate Kinase. Further: nearly all actives have a fitted effect of over 60% in size.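 On activity change, negative = inhibition: plate controls were uninhibited enzyme wells for no effect and no-enzyme wells for full effect.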 The following applies: purified PKM2, ATP generation, Kinase-Glo luminescence; series mostly up to 57.5 µM; activity change, negative = inhibition: at the top concentration. The procedure:
NIH Chemical Genomics Center [NCGC] Matthew G. Vander Heiden, M.D., Ph.D. [Harvard Medical School, 77 Avenue Louis Pasteur, Boston, MA 02115] […] ATP generation was detected in a coupled reaction by luciferase-mediated luminescence, an ATP-dependent process. […] The enzyme was assayed at an intermediate level of activity to screen for both inhibitors and activators.
NCGC Assay Protocol Summary: Three uL of substrate mix (at r.t.) in assay buffer (50 mM Imidazole pH7.2, 50 mM KCl, 7 mM MgCl2, 0.01% Tween 20, 0.05% BSA) was dispensed into white solid bottom 1,536 well microtiter plates so that the final concentrations of substrates in the assay were 0.1 mM ADP and 0.5 mM PEP. 23 nL of compound were delivered by a pin tool and 1 uL of enzyme mix in assay buffer (4 degree Celsius) was added. Plates were incubated at room temperature for 1 hour. Two uL of detection mix (Kinase-Glo, Promega; at 4 degree Celsius protected from light) was added and luminescence read by a ViewLux (Perkin Elmer) at 5 second exposure/plate. Data were normalized to the uninhibited and AC100 inhibition (no enzyme). To monitor activation, the first column contained a titration of the activator, NCGC00031955-01 (16-point 1:2 dilutions in duplicate starting at 57 uM) and the first 16 rows of column 4 contained 57 uM of NCGC00031955-01.
For orientation: Quantitative high-throughput screening tests each substance at several concentrations.
On to `Cc1nnc(SCC2=C(C(=O)O)N3C(=O)C(NC(=O)Cn4nc(C)c(Cl)c4C)C3SC2)s1` (stereo not given), for which the “activity change, negative = inhibition” value was 36.9%. Turning to `Oc1ccccc1N1CCN(c2ncnc3sc(-c4ccccc4)cc23)CC1`, the “activity change, negative = inhibition” value was 42.3%. As for `C=CCn1c(SCc2csc(C)n2)nc2scc(-c3ccc(C)o3)c2c1=O`, the “activity change, negative = inhibition” value is 84%.

Turning to `COc1ccc(SC[C@H](Cc2ccccc2)N2CCN(CCc3ccccc3)CCC2=O)cc1`, the “activity change, negative = inhibition” value was 33%.

`O=S(=O)(c1ccc(Br)cc1)n1ccc2ccccc21`: the “activity change, negative = inhibition” value was 31.3%. Consider `CC(C)(C)C1C/C(=C/c2ccco2)C(=O)/C(=C/c2ccco2)C1` (stereo not given), for which the “activity change, negative = inhibition” value is 31.3%. Still for that read-out and setting: the same measure for `CN1CCN(c2ccc(S(=O)(=O)Nc3ccccc3)cc2[N+](=O)[O-])CC1`: 30.1%; for `Cc1ccc(NS(=O)(=O)c2ccc3c(c2)oc(=O)n3C)c(C)c1`: 33.2%. Take `Cc1ccc(CNC(=O)C2CC(c3ccccc3[N+](=O)[O-])=NO2)o1` (stereo not given): the “activity change, negative = inhibition” value was 53.9%.

On to `Cc1ccc(-n2nc(-c3ccco3)cc2C(=O)NCc2cccnc2)cc1`, for which the “activity change, negative = inhibition” value is 49.8%.

As for `CCn1cc(C(=O)NCc2ccc3c(c2)OCO3)c2cc(OC)c(OC)cc2c1=O`, the “activity change, negative = inhibition” value was 47.2%. On the same count and under the same terms, the value for `Nc1nc(SCC(=O)N2CCN(S(=O)(=O)c3ccc(Cl)cc3)CC2)n[nH]1` was 47.6%; that for `C=CC(=O)c1ccc2ccccc2c1` was 65.1%. Same read-out and setting: the value for `CC(C)Oc1ccc(CCC(=O)NNC(=S)NCc2ccccc2)cc1` was 8.22%; that for `N#Cc1nc(COc2ccc(Cl)cc2)oc1N1CCCC1` was 42.1%; that for `CS(=O)(=O)Nc1cccc(C2=NN(S(=O)(=O)c3ccccc3)C(c3cccs3)C2)c1` (stereo not given) was 40.6%. The same measure, in the same setting: the value for `O=C(CCSCCc1ccccn1)Nc1nccs1` was 30.4%; that for `CCOc1cc(/C=N/O)ccc1OCc1ccccc1F` was 42.2%. Take `COc1ccc(-n2c(SCC(=O)NCc3cccs3)nnc2-c2ccoc2C)cc1`: the “activity change, negative = inhibition” value was -1%.

With `Cc1ccc(NN=Nc2nc3c([nH]2)c(=O)n(C)c(=O)n3C)cc1`, the “activity change, negative = inhibition” value was 44.6%. Regarding `NC(=S)c1ccc(C(N)=S)o1`, the “activity change, negative = inhibition” value was 86.5%. For `Nc1nnc(SCC(=O)NC2CCCc3ccccc32)s1` (stereo not given), the “activity change, negative = inhibition” value is 32.8%. As to `COc1ccc(-c2cn3ccc(C)cc3n2)cc1`, the Potency was 12.6 µM (active).

As for `COc1c(O)ccc2c1CN1CCc3cc4c(cc3C1C2)OCO4` (stereo not given), the “activity change, negative = inhibition” value was 40.9%. Same read-out and setting: the same measure for `COc1ccc(C(=O)CCc2ccccc2O)c(OC)c1`: 30.3%; for `CNC(=O)COc1ccc(S(=O)(=O)Nc2ccccc2)cc1`: 85.6%. Same read-out and setting: the value for `C(=N\N1CCN(c2ccccn2)CC1)/C1=C(N2CCOCC2)C(=C/c2ccccc2)/CC1` was 112%; that for `COc1cccc(C(=O)NNS(=O)(=O)c2ccc(F)cc2)c1` was 18%; that for `Cc1ccc(C(=O)Cn2cc([N+](=O)[O-])nc2C)cc1` was 38.1%.

Turning to `Cc1cc(C)c2nc(-c3ccco3)cc(C(=O)O)c2c1`, the “activity change, negative = inhibition” value was 55%. In the case of `O=c1cc(CO)oc(C(Nc2cccc(C(F)(F)F)c2)c2ccccn2)c1O` (stereo not given), the “activity change, negative = inhibition” value is 61%. As to `COc1ccc2c(c1)C=CC1(O2)N(CCO)c2ccccc2C1(C)C` (stereo not given), the “activity change, negative = inhibition” value was 31.4%.

`COc1ccc2[nH]c3c(=O)n(Cc4ccco4)cnc3c2c1`: the “activity change, negative = inhibition” value is 47.6%. As to `Oc1ccc2nc(Cc3ccccc3)[nH]c2c1`, the “activity change, negative = inhibition” value is 36.4%.

As to `O=C(Cc1cccs1)Nc1nnc(C2CC2)s1`, the “activity change, negative = inhibition” value was 54.7%. The same measure, in the same setting: the same measure for `Cc1nc2nc(COc3ccccc3)[nH]n2c(=O)c1Cc1ccccc1`: 24.6%; for `CCCc1nc2ccccc2c(=O)n1/N=C/c1ccc(O)c(O)c1`: 36.2%; for `COc1ccccc1C(=O)NCc1nnc(SC(C)C(=O)Nc2nccs2)n1C` (stereo not given): 34.9%. On the same count and under the same terms, the same measure for `COc1ccc(-c2ccc(CCC(=O)O)n2NC(=O)c2ccc(C(C)(C)C)cc2)cc1`: 52.2%; for `Oc1ccccc1CNc1ncc(Br)cc1Br`: 80%; for `N/C(=N\S(=O)(=O)c1cc(C(F)(F)F)cc(C(F)(F)F)c1)c1cccs1`: 58.3%. Still for that read-out and setting: the value for `Cc1ccc2nc(C)cc(N/N=C/c3ccc(F)cc3)c2c1` was 80.3%; that for `COc1ccccc1-n1cnc2cc(NS(=O)(=O)c3ccccc3)ccc21` was 48.5%.

As for `Fc1ccccc1CNC(=S)Nc1ccc(Cl)cc1`, the “activity change, negative = inhibition” value was 38.9%. The same measure, in the same setting: the same measure for `Cn1c(-c2ccc(F)cc2)cnc1SCC(=O)NCc1ccco1`: 58.6%; for `O=c1cc(Cn2nnc(-c3ccc(Cl)cc3)n2)nc2sccn12`: 160%; for `O=C(CCC(=O)n1ncc2ccccc21)NCc1ccccc1Cl`: -5.26%.

Take `Cc1ccc(-c2nn(-c3ccccc3)cc2CN(Cc2ccccc2)C(=O)CCC(=O)O)o1`: the “activity change, negative = inhibition” value is 53.1%. Turning to `N#CCC(=O)N/N=C/c1cn(Cc2ccc3ccccc3c2)c2ccccc12`, the “activity change, negative = inhibition” value was 48.6%. `CCOc1ccc(S(=O)(=O)Nc2nc3cc(OC)ccc3s2)cc1`: the “activity change, negative = inhibition” value is 34%.
